Sampled rows, rich in hits. Any-hit rate of the full collection: about 7%.
KAT2A inh: blocks human GCN5L2 histone acetyltransferase; Q92830; GCN5L2 HAT assay, ThioGlo1 CoA-SH fluorescence; Potency, µM (top dose mostly 58.9 µM), without a hit: at the highest dose activity change, negative = inhibition, hits mostly inhibitors; 0.21% of 390,000 active; further: potency means the concentration at half of the fitted maximal effect; on the % scale 0 is the no-effect control and ±100 the full control effect
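Compounds, pin-transferred from DMSO stocks, meet 20nM GCN5L2 for 15 min before the reaction begins with H3(1-25) peptide (75uM) and acetyl-CoA (70uM). Thiol-reactive ThioGlo1 reports CoA release over 20 min at room temperature.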
JMJD2A Tudor: blocks the human JMJD2A Tudor domain | O75164 | AlphaScreen JMJD2A-Tudor / H3K4me3 peptide binding | Potency, µM (doses to about 114 µM), for the others: at the top dose activity change, negative = inhibition, usual class: inhibitors | AID 504339 | 4.4% of 390,000 active; further: potency means the concentration at half of the fitted maximal effect; on the % scale 0 is the no-effect control and ±100 the full control effect; nearly all actives have a fitted effect of over 50% in size
PLK1 PBD block: PLK1 (human) polo-box domain binding inhibition; 2.8% of 360,000 active; Potency, µM, without a hit: max response, negative = inhibition, actives largely listed as inhibitors; Plk1 PBD binding of FITC phosphopeptide, fluorescence polarization; AID 720504; P53350; further: potency means the concentration at half of the fitted maximal effect; series mostly up to about 57 µM; on the % scale 0 is the no-effect control and ±100 the full control effect; nearly all actives have a fitted effect of over 65% in size
PI5P4K alpha inh: blocks human PI5P4K alpha kinase activity. P48426. PI5P4Kalpha enzyme, ADP-Glo luminescence, 60 min; stronger effect = lower value. max response, %. 1.2% of 330,000 active. AID 652105; active means max response of -50% or lower; inconclusive means between -30% and -50%; inactive means -30% or higher; further: value at the top dose of about 77 µM; on the % scale 0 is the no-effect control and ±100 the full control effect
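Human PI5P4Kalpha with substrate in 0.038 M HEPES pH 7.4, 0.28 mM EGTA, 0.1% CHAPS, 5% DMSO; reaction started with 5 microM ATP (final), 60 min at room temperature. ADP formed read by ADP-Glo luminescence.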
BAZ2B inh: blocks human BAZ2B; 4.4% of 360,000 active; AID 504333; Potency, µM (doses to about 114 µM), without a hit: at the highest dose activity change, negative = inhibition, most hits filed as inhibitors; Q9UIF8; AlphaScreen BAZ2B-H3K14Ac peptide displacement; further: potency means the concentration at half of the fitted maximal effect; on the % scale 0 is the no-effect control and ±100 the full control effect; nearly all actives have a fitted effect of over 60% in size
Target sequence (Q9UIF8 whole entry, looked up): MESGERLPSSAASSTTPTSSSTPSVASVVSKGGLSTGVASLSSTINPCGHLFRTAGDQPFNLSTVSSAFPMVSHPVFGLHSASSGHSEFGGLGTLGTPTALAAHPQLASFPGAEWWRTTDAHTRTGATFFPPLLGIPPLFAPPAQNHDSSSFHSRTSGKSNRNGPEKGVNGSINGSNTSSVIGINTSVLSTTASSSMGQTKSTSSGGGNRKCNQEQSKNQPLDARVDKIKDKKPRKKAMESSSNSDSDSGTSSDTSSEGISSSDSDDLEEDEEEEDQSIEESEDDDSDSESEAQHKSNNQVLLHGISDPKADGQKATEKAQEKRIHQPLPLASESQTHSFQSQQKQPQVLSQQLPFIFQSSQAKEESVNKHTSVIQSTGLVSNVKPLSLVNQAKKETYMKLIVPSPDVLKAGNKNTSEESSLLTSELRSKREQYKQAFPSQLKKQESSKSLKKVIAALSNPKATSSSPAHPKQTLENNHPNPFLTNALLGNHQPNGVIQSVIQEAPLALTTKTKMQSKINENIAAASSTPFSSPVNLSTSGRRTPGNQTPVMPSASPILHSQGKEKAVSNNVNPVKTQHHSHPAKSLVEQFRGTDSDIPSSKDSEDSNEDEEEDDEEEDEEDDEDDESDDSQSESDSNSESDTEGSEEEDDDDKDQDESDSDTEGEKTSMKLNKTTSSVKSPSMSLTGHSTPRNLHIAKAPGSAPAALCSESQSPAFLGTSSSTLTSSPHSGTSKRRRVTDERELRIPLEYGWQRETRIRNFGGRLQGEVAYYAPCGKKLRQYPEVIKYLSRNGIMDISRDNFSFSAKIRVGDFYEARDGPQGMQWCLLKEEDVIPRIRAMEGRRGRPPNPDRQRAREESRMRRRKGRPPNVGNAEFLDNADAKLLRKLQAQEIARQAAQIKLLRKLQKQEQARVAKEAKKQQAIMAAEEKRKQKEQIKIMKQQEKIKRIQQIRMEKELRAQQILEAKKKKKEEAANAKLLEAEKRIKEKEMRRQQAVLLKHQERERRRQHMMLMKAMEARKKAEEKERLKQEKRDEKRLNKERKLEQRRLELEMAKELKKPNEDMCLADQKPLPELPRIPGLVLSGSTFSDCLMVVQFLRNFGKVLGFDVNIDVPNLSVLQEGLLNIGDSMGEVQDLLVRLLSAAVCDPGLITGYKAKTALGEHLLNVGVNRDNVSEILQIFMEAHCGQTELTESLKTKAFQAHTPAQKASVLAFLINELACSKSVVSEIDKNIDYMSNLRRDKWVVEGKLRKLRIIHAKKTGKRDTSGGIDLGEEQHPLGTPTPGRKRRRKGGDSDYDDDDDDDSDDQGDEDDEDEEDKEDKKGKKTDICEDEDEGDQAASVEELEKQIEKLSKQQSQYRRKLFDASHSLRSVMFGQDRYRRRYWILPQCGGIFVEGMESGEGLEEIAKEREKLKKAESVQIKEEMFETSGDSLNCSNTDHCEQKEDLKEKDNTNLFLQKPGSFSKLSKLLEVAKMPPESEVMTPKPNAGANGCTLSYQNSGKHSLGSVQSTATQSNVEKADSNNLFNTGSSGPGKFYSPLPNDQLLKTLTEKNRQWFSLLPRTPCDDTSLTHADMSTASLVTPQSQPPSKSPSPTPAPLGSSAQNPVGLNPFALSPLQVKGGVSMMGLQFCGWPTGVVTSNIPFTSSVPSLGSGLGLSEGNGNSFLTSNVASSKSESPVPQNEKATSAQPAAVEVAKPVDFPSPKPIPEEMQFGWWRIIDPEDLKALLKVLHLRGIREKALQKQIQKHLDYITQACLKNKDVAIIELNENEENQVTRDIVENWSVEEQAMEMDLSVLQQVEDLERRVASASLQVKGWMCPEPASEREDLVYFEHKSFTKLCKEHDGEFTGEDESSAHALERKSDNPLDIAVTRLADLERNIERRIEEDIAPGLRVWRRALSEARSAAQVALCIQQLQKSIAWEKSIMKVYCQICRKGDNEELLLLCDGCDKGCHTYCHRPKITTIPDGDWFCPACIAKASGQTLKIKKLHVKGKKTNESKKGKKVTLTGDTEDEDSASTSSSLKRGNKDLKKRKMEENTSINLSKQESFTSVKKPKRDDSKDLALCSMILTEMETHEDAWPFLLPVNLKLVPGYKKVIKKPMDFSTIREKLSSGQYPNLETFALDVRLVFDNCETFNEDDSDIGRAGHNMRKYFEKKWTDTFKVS
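AlphaScreen displacement: compounds (up to 110uM) incubated 30 min at room temperature with a preformed 50 nM BAZ2B/50 nM biotinylated H3K14Ac peptide complex in PBS pH 7.4 with Tween-20. Donor and acceptor beads at 10 ug/mL final added, 20 min light-protected before reading.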
HP1b chromo inh: blocks HP1-beta chromodomain binding to methylated histone tails; 0.56% of 390,000 active; AID 540317; Potency, µM (series often up to 114 µM), without a hit: at the highest dose activity change, negative = inhibition, actives largely listed as inhibitors; AlphaScreen HP1-beta / biotin-H3K9me3 peptide binding; further: potency means the concentration at half of the fitted maximal effect; nearly all actives have a fitted effect of over 70% in size
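Compound inhibition of the preformed complex between 50 nM HP1-beta and 50 nM biotinylated H3K9me3 peptide was read by AlphaScreen. Buffer was PBS pH 7.4 with 0.01% Tween-20. Incubations ran 30 min at room temperature, with 10 ug/mL donor/acceptor beads.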
* marks the source's active call; other numbers are inactive results; ? = inconclusive; nt = no result shown; ! = not confirmed by another sample; [ ] = dose if it differs, or a comment. Unless noted, the call rests on the fitted dose curve; in most records, active means well fitted curve in the direction sought with a large enough effect; inconclusive means small, poorly fitted or top-dose-only effect, or another doubt; inactive means no such curve, though single readings can be large; an effect the other way counts as inactive or inconclusive.

SMILES | KAT2A inh | JMJD2A Tudor | PLK1 PBD block | PI5P4K alpha inh | BAZ2B inh | HP1b chromo inh
Cc1cc2c(cc1C)-n1nnnc1C(N(C)Cc1ccccc1)C(=O)N2 (centres undefined) | nt | nt | -6% | -27 | nt | nt
CC(C)c1nn2c(N)c(/C=C3\C=Nc4ccccc43)c(=O)nc2s1 | -1% | -15% | -17% | -24 | -8% | 10%
CC(=O)Nc1n[nH]c(S(=O)(=O)Cc2ccc(Cl)cc2Cl)n1 | 0% | 50µM* | -2% | -10 | ? | -4%
COc1ccc(C)cc1NC(=O)C(OC(=O)CNC(=O)c1ccccc1)c1ccccc1 (centres undefined) | nt | -14% | nt | nt | nt | nt
O=c1[nH][nH]cc1C=Nc1cc(Cl)ccc1O | 0% | 79µM* | -3% | -3 | 14µM* | 33%
C=CCn1c(CNc2ccccc2)nnc1SCC(=O)N/N=C/c1ccc(O)cc1O | -19% | -34%[57.1 µM] | 27µM* | -5 | ? | ?
COc1ccc(/C=N/n2cnc3c([nH]c4ccccc43)c2=O)cc1COc1ccccn1 | -5% | nt | nt | nt | 56µM* | nt
CC(C)(C)c1cc(-c2n[nH]c(=S)n2-c2ccc(Cl)cc2)n[nH]1 | -2% | 40µM* | 30µM* | -13 | ? | -12%
CCC(=O)Nc1ccc(-c2nnc(SCC(=O)Nc3nccs3)n2C)cc1 | 1% | 89µM* | -8% | -10 | -5% | 27%
COc1cc(/C=C2\SC(=S)N(CC(=O)O)C2=O)ccc1OS(=O)(=O)c1ccc(C)cc1 | -27% | ? | 21µM* | -1 | 6% | ?
COc1ccc(/C=C(\NC(=O)c2ccc([N+](=O)[O-])cc2)C(=O)NCCCn2ccnc2)cc1 | -5% | -9% | -10% | -3 | ? | 25%
COc1ccc(C(=O)/C=C/C(=O)N(CC(=O)NC2CCCCC2)Cc2ccc(F)cc2)c(O)c1 | 0% | -21% | 4.2µM* | -2 | -13% | 24%
CC1=C(C(=O)N(C(C)C)C(C)C)CC(CC(=O)NCC2CCCCC2)C(=O)N1Cc1ccc(C(C)(C)C)cc1 (centres undefined) | nt | nt | nt | -10 | nt | nt
Cc1cccc(C)c1N(CC(=O)NCc1ccco1)C(=O)CNS(=O)(=O)c1ccc(F)cc1 | -5% | -5% | 2% | 4 | -14% | 14%
CC1=CC(=Nc2c(C)n(C)n(-c3ccccc3)c2=O)C=CC1=O | -8% | nt | nt | nt | 45µM* | nt
CNCCCOc1ccc2c(c1)CCC2 | -4% | 22µM* | -9% | -1 | 50µM* | -37%
O=C(N/N=C\c1c(O)ccc2ccccc12)c1ccc(O)cc1 | -3% | ? | ? | ? | -5% | 0%
O=C(NCC1CCCO1)c1ccc(CNS(=O)(=O)c2cccc(Cl)c2)cc1 (centres undefined) | -17% | -20% | ? | -20 | 2% | -12%
COc1ccc(Cc2n[nH]c(=S)n2N)cc1OC | 2% | 7.9µM* | 12µM* | ? | ? | ?
Cc1nnc(C)n1/N=C/c1c(O)ccc2ccccc12 | 0% | 8.9µM* | ? | 10 | ? | 37%
Cc1ccc(C(=O)NCC(c2ccco2)N2CCc3ccccc32)cc1 (centres undefined) | -2% | ? | -4% | 9 | ? | -23%
C#CCOCCOCCOCCNc1nc(N2CCN(C(=O)C(Cc3ccc(O)cc3)n3cc(C(N)C(C)CC)nn3)CC2)nc(N2CCN(C(=O)C(Cc3ccc(O)cc3)n3cc(C(N)C(C)CC)nn3)CC2)n1 (centres undefined) | 4% | 35µM* | 3% | 10 | 50µM* | 36%
Nc1cc(=O)nc(SCC(=O)N2CCN(c3ccccc3)CC2)n1-c1ccc(F)cc1 | -3% | -7% | 1% | 1 | -22% | 30%
CN1CCN(CC(=O)N2CCn3c4c(c5cc(C6CCCCC6)ccc53)CCCC42)CC1 (centres undefined) | -3% | 40µM* | -4% | -26 | 35µM* | ?
Cc1cc(-c2nc3ncccc3o2)ccc1NC(=O)c1ccc([N+](=O)[O-])o1 | nt | -10% | ? | -58* | nt | 27%[57 µM]
SMILES | KAT2A inh | JMJD2A Tudor | PLK1 PBD block | PI5P4K alpha inh | BAZ2B inh | HP1b chromo inh
O=S(=O)(/N=C/c1c(O)ccc2ccccc12)c1ccccc1 | -5% | 56µM* | 15µM* | -1 | -20% | 79µM*
Cc1ccc(C(=O)O/N=C(\N)c2ccccn2)c(C)c1 | -12% | -14% | -4% | -57* | -20% | 23%
CC(=O)N1CCN(c2ccc(NS(=O)(=O)c3ccc(C)cc3)cc2)CC1 | -4% | -26% | 1% | 9 | -15% | 9%
COc1ccc(N=C2S/C(=C\c3cc(C)n(C)c3C)C(=O)N2CC(C)C)cc1 | -21% | 40µM* | -14% | -5 | ? | ?
COc1ccc(NS(=O)(=O)c2ccc3[nH]c4c(c3c2)CCCC4)cc1OC | 3% | 45µM* | nt | nt | ? | ?
S=c1[nH]nc(Cc2cccc3ccccc23)n1-c1ccccc1 | -8% | 79µM* | -16% | -10 | -34% | 8%
Oc1c(C(c2cccc(Cl)c2)N2CCOCC2)sc2nc(-c3ccco3)nn12 (centres undefined) | 0% | -8% | nt | nt | -12% | 30%
COc1ccc(C=NNc2ccc(S(=O)(=O)Nc3ccccc3C(=O)O)cc2[N+](=O)[O-])c(OC)c1 | ? | 35µM* | 30µM* | -70* | nt | 20µM*
CCN1C(=O)[C@H]2[C@@H](c3ccc(-c4cccc(Cl)c4)c(OC)c3)N[C@@](C)(C(=O)OC)[C@H]2C1=O | -14% | -26% | -26% | 0 | ? | 31%
COc1cc(/C=C2/C(=N)N3N=C(CC(=O)N4CCOCC4)SC3=NC2=O)ccc1OCc1ccccc1 | -18% | -6% | -9% | 1 | 0% | 54%
Cc1ccc(S(=O)(=O)N2CCOCC2)cc1NC(=O)CN1CCN(c2ccc(O)cc2)CC1 | -1% | 25µM* | 3% | -16 | ? | ?
CCOc1ccc(C2Sc3ccccc3NC3=C2C(=O)OC3)cc1 (centres undefined) | -14% | -27% | -13% | 3 | 2% | -9%
COc1ccc(CCCc2n[nH]c(=S)o2)cc1C | -9% | -10% | -2% | -23 | -23% | 51%
CCOc1cc(C2Sc3ccccc3NC3=C2C(=O)c2ccccc23)ccc1O (centres undefined) | -11% | 14µM* | nt | nt | nt | ?
COc1cc([N+](=O)[O-])ccc1NC(=S)NNC(=O)c1ccc2c(c1)OCO2 | -17% | 50µM* | ? | ? | ? | ?
O=C(/C=C/c1ccc2c(c1)S(=O)(=O)N(Cc1ccccc1)[C@H]2CC(=O)N1CCOCC1)N1CCOCC1 | -2% | -11% | ? | 0 | nt | 48%
CC(=O)N1c2ccc(S(=O)(=O)NCC3CCC(C(=O)NC4CCC(C)CC4)CC3)cc2CC1C (centres undefined) | 1% | -18% | -8% | 3 | 0% | 25%
CCn1ccnc1CNCc1cn(-c2cc(C)ccc2C)nc1-c1ccccc1 | 8% | ? | ? | -4 | 40µM* | 10%
COc1ccc(-n2c(Cc3cccn3C)nnc2SCC(=O)Nc2ccc(C)cc2C)cc1 | -1% | ? | 27µM* | -4 | ? | -5%
COc1ccccc1NS(=O)(=O)c1ccc(C(=O)Nc2ncccc2O)cc1 | 1% | -22% | 0% | 1 | -11% | 17%
CCN1CCN(C(=S)c2ccc(Br)cc2)CC1 | -1% | -28% | 8.4µM* | nt | -13% | ?
COc1cccc(N2CC(NC(=O)c3ccc(S(=O)(=O)N4CCCCC4)cc3)CC2=O)c1 (centres undefined) | -7% | -18% | nt | nt | 3% | 28%
